# Screen size: about 68,000 compounds; about 2,700 (4%) showed an effect of 50% or more. Many of the other results were omitted from the sample, so strong results are more common in it than they were.
# Tested on: Plasmodium berghei
# Assay: Screen against P. berghei liver stage (PbLuc), transformed with Luciferase, at 2uM
# Type: functional, HepG2
# Conditions: tested at 2 uM
row,Structure (SMILES),INHIBITION [%]
1,Cc1cnc(C(=O)N2CCCC(n3cncn3)C2)cn1 (configuration not stated),-43.79
2,O=C(c1ccco1)N1C[C@@H]2OCCN(c3ncccn3)[C@@H]2C1,41.73
3,O=C1CC(c2ccc(Cl)c(Cl)c2)c2c(n3ccsc3nc2=O)N1 (configuration not stated),24.44
4,CN(Cc1cnn(C)c1)S(=O)(=O)N1CCCCCC1,47.68
5,COCCc1noc(CN2CC(C)(c3ccccc3)CCC2=O)n1 (configuration not stated),-12.84
6,CC(C)NC(=O)N1CCC2(CC(C(=O)NCc3cccnc3)=NO2)C1 (configuration not stated),-7.01
7,Cc1noc(C)c1C(=O)NCCN1CCOCC1,63.46
8,O=C1CCC(c2nc(C3CCNCC3)no2)N1 (configuration not stated),-6.77
9,CCOC(=O)N1CCC(NC(=O)c2cccc(C3CCCNC3)c2)CC1 (configuration not stated),35.15
10,CCc1nc(CC(=O)N2CCC(C(=O)N3CCCC3)CC2)cs1,-30.23
11,c1ccc(-c2cccc(-c3ccn(CCN4CCCCC4)n3)c2)nc1,63.1
12,CN1CCN(C(=O)NCCc2ccc(F)cc2)[C@H]2CS(=O)(=O)C[C@H]21,50.59
13,CCCN(CCOC)C(=O)c1cc(Cn2c(C)nc3ccccc32)[nH]n1,-8.53
14,CCCc1n[nH]c(C2CN(C(=O)c3cc(F)ccc3OC)CCO2)n1 (configuration not stated),-29.94
15,CN(C)c1ccc(C(=O)N2CCN(Cc3cscn3)CC2)cn1,19.18
16,CCc1cc(C(=O)N2CCc3nc4c(C)csc4c(=O)n3CC2)on1,51.32

row,Structure (SMILES),INHIBITION [%]
1,COc1ccc(OCCN2CCC(N3CCNC3=O)CC2)cc1,81.79
2,CC(C)N(C)Cc1nnc2n1CCCN(c1cnccn1)C2,20.01
3,Cc1nc(-c2ccccc2C)n(CC(=O)NC2CCCC2)n1,31.57
4,Cc1ccc(C2NC(=O)c3cc(C(C)C)sc3N2)cc1 (configuration not stated),46.98
5,Cc1n[nH]cc1CNC(C)c1cccc(N2CCCC2=O)c1 (configuration not stated),11.31
6,O=C1Nc2ccccc2CNC12CCN(CC1CC1)CC2,58.42
7,CN1CC2(CCN(C(=O)COc3ccc(Cl)cc3Cl)CC2)OC1=O,16.37
8,CN(C)CCNC(=O)c1cc(-c2cnc(N(C)C)nc2)cn1CC1CC1,8.88
9,CCN(CC)c1ncnc2c(C)nn(CC)c12,-25.59
10,CC(C)N(Cc1cccnc1)C(=O)CCSc1ccc(C#N)cc1,16.72
11,Cc1ccsc1CN1CCC(n2cc(C(O)c3ccccc3)nn2)CC1 (configuration not stated),-6.04
12,CC(=O)N1CC2(CCCCN2Cc2ccc(Cl)cc2)Cc2ccccc21 (configuration not stated),-31.86
13,O=C(NC1CCN(C(=O)C2CCCCC2)C1)c1ccncc1Cl (configuration not stated),-56.84
14,Cc1nn(CC(=O)Nc2ccc(F)cc2)c(N)c1C#N,58.12
15,Cc1ccc(CCNC(=O)Nc2cc(C(F)(F)F)c[nH]c2=O)o1,-0.12
16,Cc1c(C2CC(=O)Nc3c2cnn3C(C)C)cnn1C (configuration not stated),-0.58

# — ChEMBL document CHEMBL4513216, “Probing the Open Global Health Chemical Diversity Library for Multistage-Active Starting Points for Next-Generation Antimalarials” (ACS Infect Dis, 2020)
